Screening data (PubChem BioAssay)
Shown are actives, neighbours in structure and some others; about 10% of the full set was active somewhere.
Lmaj promast: Leishmania major promastigote growth inhibition | Leishmania major promastigotes, resazurin fluorescence viability | inhibition, % at 10 µM | actives 9% (n = 200,000); in the data active means inhibition above about 50%;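 further: promastigotes grown with compound for 44 hours at 28 °C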
INS promoter inh: TRM-6 insulin promoter activity inhibition; actives 0.9% (n = 130,000); TRM-6 cells (human fetal islet line), insulin promoter-eGFP reporter, imaging; reporter expression induced with tamoxifen; inhibition, % at 2 µM;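 active means inhibition above the mean plus 3 SD, with well images judged a real hit on visual review, cut at about 60% in these data, passing the limit was not always enough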
ROMK primary: modulates human ROMK potassium channel activity | Tet-inducible ROMK, thallium flux fluorescence; actives lie on both sides | P48048 | actives 2% (n = 130,000) | AID 1918 | B-score at 10 µM;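 active means signal ratio slope over the read window, or its plate-corrected B-score, at least 3 SD from the plate mean, either direction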;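 further: B-score of the F/F0 ratio slope over 7 to 12 s after thallium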
Target sequence (P48048 whole entry, looked up): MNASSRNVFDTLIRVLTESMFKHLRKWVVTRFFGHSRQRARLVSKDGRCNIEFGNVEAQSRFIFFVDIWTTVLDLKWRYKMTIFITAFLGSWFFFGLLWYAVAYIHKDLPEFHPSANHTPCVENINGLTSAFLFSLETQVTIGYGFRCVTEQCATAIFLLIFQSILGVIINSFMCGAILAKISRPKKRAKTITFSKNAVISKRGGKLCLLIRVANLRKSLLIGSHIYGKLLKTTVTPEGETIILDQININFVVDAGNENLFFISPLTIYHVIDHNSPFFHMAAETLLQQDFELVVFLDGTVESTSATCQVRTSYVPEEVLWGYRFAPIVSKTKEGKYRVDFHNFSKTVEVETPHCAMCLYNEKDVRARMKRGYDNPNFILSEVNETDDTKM
p97 inhibitor: inhibitors of human p97 ATPase; P55072; recombinant p97 ATPase, Kinase-Glo ATP luminescence, 3 h; inhibition, % at 8 µM; actives 0.42% (n = 220,000); AID 1481; in the data active means inhibition above about 15%;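 further: 0% = DMSO vehicle and 100% = wells lacking enzyme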
PTEN del growth: suppresses growth of cells with PTEN deletion; AID 827; viability, % at 10 µM; HCT116 PTEN-null viability, CellTiter-Glo, 60 h; active compounds read low; actives 1.2% (n = 140,000);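 active means viability at or below a set limit, 4 SD under the median of all tested compounds, cut at about 3.7% in these data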;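 further: PTEN knockout HCT116 line with beta catenin targeted HCT116 as companion control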
HCT116 bCat-KO: beta-catenin-lacking colon tumor cell growth suppression | actives 1.5% (n = 140,000) | HCT116 beta-catenin knockout viability, CellTiter-Glo, 60 h; active compounds read low | viability, % at 10 µM;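 active means viability at or under a set limit, the compound median less 4 SD, cut at about 6% in these data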;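 further: 0% = Hyamine 1622 control at 20 µM and 100% = untreated cell control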
Active calls of the source: *.

Results for O=C(CSc1nnc(-c2ccncc2)o1)N1CCc2ccccc2C1 ?
Lmaj promast: -6; INS promoter inh: 18; ROMK primary: -0.066; p97 inhibitor: 1

Results for CN(C)c1nc(NC(C)(C)C)nc(NC(C)(C)C)n1 ?
Lmaj promast: 60*; INS promoter inh: 33; ROMK primary: -0.29; p97 inhibitor: 4

What do the screens show for `CCN(c1ccccc1)S(=O)(=O)c1ccc(Cl)c(C(=O)NCC2CCCO2)c1` (centres undefined)?
Lmaj promast: 10; ROMK primary: 0.015; p97 inhibitor: 5

What do the screens show for `Cc1ccc2nc(-c3ccccn3)c(Nc3ccccc3C)n2c1`?
Lmaj promast: 100*; ROMK primary: -0.61; p97 inhibitor: -6

What do the screens show for `Cc1cc(/C=N/n2cnnc2)c(C)n1-c1ccc(OCc2ccc(F)cc2)cc1`?
Lmaj promast: 77*; INS promoter inh: 30; p97 inhibitor: 0; PTEN del growth: 12; HCT116 bCat-KO: 9

Results for Cc1cccn2cc(-c3ccc(Cl)cc3)nc12 ?
Lmaj promast: 16; ROMK primary: -0.021; p97 inhibitor: -6

How did CC(=O)Nc1ccc(CN2CCCC(C(=O)c3ccc(C(F)(F)F)cc3)C2)cc1 (centres undefined) do in these assays?
Lmaj promast: 82*; ROMK primary: 0.65; p97 inhibitor: 1

What do the screens show for `Cn1c(SCC(=O)N2CCN(c3ccccc3)CC2)nnc1-c1ccncc1`?
Lmaj promast: -5; INS promoter inh: -33; ROMK primary: -0.021; p97 inhibitor: 1; PTEN del growth: 85; HCT116 bCat-KO: 94

What do the screens show for `NCCc1nnc(SCc2ccccc2Cl)o1`?
p97 inhibitor: 12

Results for COc1ccccc1N(C)S(=O)(=O)c1ccc(C(=O)OCC(=O)Nc2ccccc2F)cc1 ?
Lmaj promast: 11; INS promoter inh: 36; ROMK primary: 0.8; p97 inhibitor: 4

Results for CC1=NN(c2nc(-c3ccc(C)cc3)cs2)C(=O)C1N=Nc1ccccc1O (centres undefined) ?
Lmaj promast: 99*; INS promoter inh: -64; ROMK primary: 0.72; p97 inhibitor: 5

Results for Cc1cc(C)c[n+](C2=C([O-])c3ccccc3C(=O)/C2=N\S(=O)(=O)c2cccs2)c1 ?
Lmaj promast: 21; INS promoter inh: -56; ROMK primary: 0.56; p97 inhibitor: 2; PTEN del growth: 41; HCT116 bCat-KO: 33

Results for COC(=O)C1=C(C)NC2=C(C(=O)CCC2)C1c1cn(Cc2ccc(Br)cc2)nc1-c1ccccc1 (centres undefined) ?
Lmaj promast: 16; p97 inhibitor: 4; PTEN del growth: 70; HCT116 bCat-KO: 73

What do the screens show for `Cc1ccc(NC(=O)c2c(Cl)nc3ccccn23)cc1`?
Lmaj promast: -4; ROMK primary: -1.3; p97 inhibitor: 2

How did CC1=Nc2nc(N3CCCCC3)c(C#N)c3c4c(nc(c23)N1)N(c1ccc(C(C)C)cc1)C(=O)C4 do in these assays?
Lmaj promast: 59*; INS promoter inh: 4; p97 inhibitor: 9; PTEN del growth: 84; HCT116 bCat-KO: 71

How did CCc1cccc2c(C(=O)CN3C(=O)NC(C)(c4cccc5ccccc45)C3=O)c[nH]c12 (centres undefined) do in these assays?
Lmaj promast: 63*; ROMK primary: 0.51; p97 inhibitor: 7

What do the screens show for `O=C(Nc1ccccc1N1CCOCC1)C1CCCCN1S(=O)(=O)c1ccccc1` (centres undefined)?
Lmaj promast: 12; ROMK primary: -0.27; p97 inhibitor: 0

What do the screens show for `CCN(CC)S(=O)(=O)c1cc(NC(=O)c2n[nH]c(=O)c3ccccc23)ccc1C`?
Lmaj promast: 66*; ROMK primary: 1.2; p97 inhibitor: 1

Results for OCCC1CN(Cc2c(F)cccc2Cl)CCN1C1CCCCC1 (centres undefined) ?
Lmaj promast: 53*; ROMK primary: -0.55; p97 inhibitor: 0

How did COc1cc(C(=O)NNC(=S)NCc2ccco2)cc(OC)c1OC do in these assays?
Lmaj promast: -5; ROMK primary: -1.2; p97 inhibitor: 0

How did CCCOc1ccc(CCC(=O)N/N=C/c2ccc([N+](=O)[O-])o2)cc1 do in these assays?
p97 inhibitor: -4
